Values without a mark were called inactive. Records with an inconclusive call do not appear. Entries that show only a call come without a potency. Active and inactive are the calls of the source. Unless noted, the call rests on the fitted dose curve; in most records, active means well fitted curve in the direction sought with a large enough effect in the repeat runs; inconclusive means weak or mixed curves; inactive means no such curve, though single readings can be large; an effect the other way counts as inactive or inconclusive.
Columns and labels:
[1] = qHTS assay to identify small molecule antagonists of the constitutive androstane receptor (CAR) signaling pathway - cell viability counter screen (AID 1224837); further: nearly all actives have a fitted effect of over 45% in size
Method in brief: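 Read-out: CellTiter-Fluor fluorescence after 23 hr at 37 C/5% CO2. Cells: HepG2 double-stable for hCAR and CYP2B6-2.2kb. Compounds tested at 15 concentrations in the presence of CITCO, final concentration 50 nM.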

[2] = target: Nuclear receptor subfamily 1 group I member 3 (Homo sapiens) (UniProt Q14994); assay: qHTS assay to identify small molecule antagonists of the constitutive androstane receptor (CAR) signaling pathway (AID 1224838);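 further: HepG2 cells stably expressing hCAR with CYP2B6 luciferase reporter stimulated by CITCO; nearly all actives have a fitted effect of over 40% in size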
Sequence of Nuclear receptor subfamily 1 group I member 3 (Homo sapiens) (Q14994 whole entry, looked up): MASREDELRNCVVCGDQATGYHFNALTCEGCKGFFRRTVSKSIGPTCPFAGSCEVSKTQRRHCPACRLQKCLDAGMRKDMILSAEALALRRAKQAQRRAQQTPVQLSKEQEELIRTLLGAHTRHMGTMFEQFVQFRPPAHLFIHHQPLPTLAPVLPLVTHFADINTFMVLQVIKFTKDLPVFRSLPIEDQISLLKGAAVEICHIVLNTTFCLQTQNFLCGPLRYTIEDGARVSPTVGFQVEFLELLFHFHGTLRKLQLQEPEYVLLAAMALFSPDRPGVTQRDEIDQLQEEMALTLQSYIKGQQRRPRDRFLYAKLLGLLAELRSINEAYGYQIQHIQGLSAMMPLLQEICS
Method in brief: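 Read-out: ONE-Glo luciferase luminescence after 30 min at room temperature. HepG2-CYP2B6-hCAR double-stable cells, compounds in 15-point titration plus 50 nM CITCO final, 24 h at 37 C/5% CO2.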

[3] = target: Nuclear receptor subfamily 1 group I member 3 (Homo sapiens) (UniProt Q14994); assay: qHTS assay to identify small molecule agonists of the constitutive androstane receptor (CAR) signaling pathway (AID 1224839); further: nearly all actives have a fitted effect of over 15% in size; further: potency means the concentration at half of the fitted maximal effect;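 on activation: HepG2 cells stably carrying human CAR and a CYP2B6 luciferase reporter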
Method in brief: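 Luminescence read-out (ONE-Glo, 30 min, room temperature) from double-stable HepG2-CYP2B6-hCAR cells exposed 24 h to 15-point compound series in presence of 0.75 uM PK11195 final.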

[4] = qHTS assay to identify small molecule antagonists of the estrogen related receptor signaling pathway with the pleiotropic PPARgamma coactivator (PGC) from Tox21 10K library - cell viability counter screen (AID 1224840; active means well fitted cell-killing curve with a large enough effect in the repeat runs, not every such curve was filed as active; further: nearly all actives have a fitted effect of over 40% in size)
Method in brief: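 Fluorescence read-out of CellTiter-Fluor viability reagent, added after cells had been exposed to compound in DMSO for 17.5 h at 37 C; 30 min development at 37 C/5% CO2. Cells: PGC/ERR line, 2,000/well.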

[5] = target: Thyrotropin receptor (Homo sapiens) (UniProt P16473); assay: qHTS assay to identify small molecule agonists of the thyroid stimulating hormone receptor (TSHR) signaling pathway (AID 1224843; calls by dose curve; further: nearly all actives have a fitted effect of over 45% in size)
Sequence of Thyrotropin receptor (Homo sapiens) (P16473 whole entry, looked up): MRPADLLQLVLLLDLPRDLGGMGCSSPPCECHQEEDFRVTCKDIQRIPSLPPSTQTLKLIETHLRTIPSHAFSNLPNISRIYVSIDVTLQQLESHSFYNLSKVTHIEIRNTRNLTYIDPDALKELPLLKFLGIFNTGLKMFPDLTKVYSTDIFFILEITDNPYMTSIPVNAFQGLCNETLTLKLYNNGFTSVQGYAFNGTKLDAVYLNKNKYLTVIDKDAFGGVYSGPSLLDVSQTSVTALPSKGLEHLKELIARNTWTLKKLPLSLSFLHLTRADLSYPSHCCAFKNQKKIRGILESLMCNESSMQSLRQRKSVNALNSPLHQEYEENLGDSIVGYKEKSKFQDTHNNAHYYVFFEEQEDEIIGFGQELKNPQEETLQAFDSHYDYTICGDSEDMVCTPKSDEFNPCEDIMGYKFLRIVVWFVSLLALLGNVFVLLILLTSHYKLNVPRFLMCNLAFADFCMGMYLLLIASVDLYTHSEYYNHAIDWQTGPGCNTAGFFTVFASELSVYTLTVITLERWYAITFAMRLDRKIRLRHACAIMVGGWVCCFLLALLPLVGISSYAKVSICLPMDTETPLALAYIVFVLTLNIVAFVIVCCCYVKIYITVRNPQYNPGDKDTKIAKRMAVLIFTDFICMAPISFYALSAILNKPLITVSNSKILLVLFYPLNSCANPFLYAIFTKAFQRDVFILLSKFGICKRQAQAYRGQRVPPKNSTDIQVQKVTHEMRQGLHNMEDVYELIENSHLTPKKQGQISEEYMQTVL
Method in brief: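 Agonist-mode screen: TSHR HEK293 cells received test chemicals for half an hour at room temperature, then HTRF cAMP detection reagents for one hour prior to fluorescence measurement. Each chemical ran as a 15-concentration series, triplicated.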

[6] = qHTS assay to identify small molecule agonists of the hypoxia (HIF-1) signaling pathway - cell viability counter screen (AID 1224844; calls by dose curve; further: nearly all actives have a fitted effect of over 50% in size)
Method in brief: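 CellTiter-Glo luminescence read-out, 30 min RT, taken in the same wells as the beta-lactamase HRE reporter assay; HRE-bla ME-180 cells, 0.5% dialyzed FBS, 17 hr compound treatment at 37C, 5% CO2.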

[7] = qHTS assay to identify small molecule agonists of the hypoxia (HIF-1) signaling pathway (AID 1224846; active means well fitted activation curve with a large enough effect in the signal ratio in the repeat runs, not every such curve was filed as active; the % refers to the signal ratio)
Method in brief: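 Beta-lactamase FRET read-out (CCF4-AM substrate) from ME-180 cells carrying an HRE-driven bla reporter, after 17 hrs compound exposure at 37C/5% CO2. Cells were seeded at 2,000 per well in 0.5% dialyzed FBS medium and preincubated 5 hrs.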

[8] = qHTS assay to identify small molecule agonists of H2AX - cell viability counter screen (AID 1224847; calls by dose curve; further: top concentration of the series differs between compounds; nearly all actives have a fitted effect of over 30% in size)
Method in brief: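 CHO-K1 wt, 1000 cells/well, o/n 37C; cpds 15 conc, 3 h 37C, 0.76% DMSO; CellTiter-Glo, 30 min RT, luminescence.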

[9] = qHTS RealTime-Glo MT Cell Viability Assay in HepG2 cells - 24 hour (AID 1224867); further: nearly all actives have a fitted effect of over 50% in size
Method in brief: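 Tox21 10K library screened in qHTS format on HepG2 cells carrying RealTime-Glo reagents. Compounds were added after a 5 h preincubation, and the luminescent signal from continuous culture was measured repeatedly during 40 h treatment.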

[10] = qHTS RealTime-Glo MT Cell Viability Assay in HEK293 cells - 32 hour (AID 1224868); further: top concentration of the series differs between compounds; nearly all actives have a fitted effect of over 50% in size
Method in brief: (§1)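 Luminescence generated by NanoLuc from substrate produced by living HEK293 cells served as the viability signal. Each value reflects the reading at its stated time point during continuous 40 h compound exposure at 37 C.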

[11] = A CellTox Green Cytotoxicity Assay to monitor cytotoxicity in HEK293 cells - 0 hour (AID 1224869); further: nearly all actives have a fitted effect of over 50% in size
Method in brief: (§2)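 Read-out: fluorescence of a cell-impermeant cyanine dye staining DNA of dead cells, proportional to cytotoxicity. HEK293, 600 cells/well with reagent, compound (23 nL DMSO) added after 5 h; reads at 0, 8, 16, 24, 32, 40 h.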

[12] = qHTS RealTime-Glo MT Cell Viability Assay in HepG2 cells - 40 hour (AID 1224870); further: nearly all actives have a fitted effect of over 50% in size
Method in brief: (§3)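 HepG2 cells (600/well) mixed with RealTime-Glo MT reagent, settled 5 h at 37 C/5% CO2 before compound addition. Nonlytic NanoLuc luminescence from viable-cell prosubstrate reduction read repeatedly during 40 h treatment at 37 C.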

[13] = A CellTox Green Cytotoxicity Assay to monitor cytotoxicity in HEK293 cells - 40 hour (AID 1224871); further: nearly all actives have a fitted effect of over 45% in size; further: potency means the concentration at half of the fitted maximal effect
Method in brief: as §2

[14] = qHTS RealTime-Glo MT Cell Viability Assay in HEK293 cells - 16 hour (AID 1224872)
Method in brief: as §1

[15] = qHTS RealTime-Glo MT Cell Viability Assay in HepG2 cells - 8 hour (AID 1224873); further: nearly all actives have a fitted effect of over 55% in size
Method in brief: as §3

[16] = qHTS assay to identify small molecule agonists of H2AX (AID 1224845; active means well fitted activation curve with a large enough effect in the signal ratio in the repeat runs, not every such curve was filed as active; the % refers to the signal ratio)
Method in brief: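 Wild-type CHO-K1 cells, plated overnight, exposed 3hr at 37C to 15 concentrations (0.76% DMSO final). Lysed, then HTRF anti-pH2AX (S139) cryptate and anti-H2AX-d2 antibodies, 24 hr room temperature; 665/620 nm emission read.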

[17] = qHTS assay to identify small molecule agonists of the estrogen related receptor signaling pathway with the pleiotropic PPARgamma coactivator (PGC) from Tox21 10K library (AID 1224842); further: nearly all actives have a fitted effect of over 15% in size
Method in brief: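 PGC/ERR reporter cell line, 2,000 cells per well, incubated 6 h at 37 C before 23 nL compound in DMSO was added. After 18 h at 37 C, One-Glo luminescence read following 30 min at room temperature.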

[18] = qHTS assay to identify small molecule agonists of the estrogen related receptor (ERR) signaling pathway from Tox21 library (AID 1224849; calls by dose curve; further: nearly all actives have a fitted effect of over 15% in size); conditions: ERR reporter cell line, ONE-Glo luciferase, 18 h; at 92.4 µM (top of the series) unless noted
Method in brief: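 Luminescence readout (ONE-Glo, 30 min RT) after 18 h compound exposure at 37 C of NTP-supplied ERR reporter cells; cells were plated 6 h before compound addition by pin tool.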

Structure (SMILES) | Potency [1] | Potency [2] | Potency [3] | Potency [4] | Potency [5] | Potency [6] | outcome [7] | Potency [8] | Potency [9] | Potency [10] | Potency [11] | Potency [12] | Potency [13] | Potency [14] | Potency [15] | Potency [16] | Potency [17] | activity change, positive = activation [18]
C=C(C)C(=O)OC(C)C | inactive | inactive | inactive | inactive | inactive | inactive | inactive | inactive | inactive | inactive | inactive | inactive | inactive | inactive | inactive |  |  | 
CCCCCc1ccc(N)cc1 | inactive | inactive | inactive | inactive | inactive | inactive | inactive |  | inactive | inactive | inactive | inactive | 49 µM (active) | inactive | inactive | inactive |  | 
c1ccc(-c2nc[nH]c2-c2ccccc2)cc1 | inactive | inactive | inactive | inactive | inactive | inactive |  | inactive | inactive | inactive | inactive | inactive | inactive | inactive | inactive | inactive |  | 
COc1ccc2[nH]c(S(=O)Cc3ncc(C)c(OC)c3C)nc2n1 (stereo unspecified) | inactive | inactive | 26.6 µM (active) | inactive |  | inactive | inactive |  | inactive | inactive | inactive | inactive | inactive | inactive | inactive | inactive | inactive | -23.9% [at 42.5 µM]
N#CCCNCCC#N | inactive | inactive | inactive | inactive | inactive | inactive |  | inactive | inactive | inactive | inactive | inactive | inactive | inactive | inactive | inactive |  | 

From PubChem BioAssay (Tox21)
